Structures are written as SMILES. Records with an inconclusive call do not appear. Where a call stands in place of a potency, no number is given. The source made the active and inactive calls. Calls follow the shape of the dose curve; as a rule, active = well fitted inhibition curve with a large enough effect in the signal ratio in the repeat runs, with a control signal flat; inconclusive = weak or mixed curves, or effect the other way; inactive = flat fitted curve, though single readings scatter; the % refers to the signal ratio.
Potency is read from the fitted curve at half-maximal effect.

The target of this experiment is D(2) dopamine receptor (Homo sapiens) (UniProt P14416). Briefly: Dopamine D2 receptor (DRD2) small molecule antagonists, cell-based qHTS assay (AID 1963595). The following applies: HEK293-DRD2 cAMP HTRF antagonist mode; series mostly up to 92.4 µM. A digest of the protocol: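 Antagonist mode in DRD2-HEK293 cells: after compound addition with 0.1 mM Ro20-1724, cells received quinpirole (12 nM) and NKH477 (200 nM) for 30 min at room temperature; HTRF cAMP read after 1 h detection.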
Sequence of D(2) dopamine receptor (Homo sapiens) (P14416 whole entry, looked up): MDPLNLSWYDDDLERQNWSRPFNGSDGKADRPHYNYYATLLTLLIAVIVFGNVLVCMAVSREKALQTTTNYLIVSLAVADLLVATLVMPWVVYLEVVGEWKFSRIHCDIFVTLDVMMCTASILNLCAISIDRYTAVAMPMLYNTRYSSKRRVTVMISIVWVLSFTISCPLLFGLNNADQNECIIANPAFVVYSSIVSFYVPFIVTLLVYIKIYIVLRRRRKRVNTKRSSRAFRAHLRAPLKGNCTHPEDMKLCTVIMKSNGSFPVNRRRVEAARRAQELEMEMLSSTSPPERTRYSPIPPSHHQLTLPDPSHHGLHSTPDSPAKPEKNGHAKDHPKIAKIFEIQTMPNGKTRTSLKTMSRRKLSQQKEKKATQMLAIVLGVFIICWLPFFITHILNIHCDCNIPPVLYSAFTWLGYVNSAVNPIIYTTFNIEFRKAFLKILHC
For `c1cc[n+]2c(c1)-c1cccc[n+]1CC2`, the Potency entry is “inactive”.

Consider `O=C(Nc1ccccc1-c1ccc(Cl)cc1)c1cccnc1Cl`, for which the Potency entry was “inactive”.

On to `O=C(NC(O)C(Cl)(Cl)Cl)NC(O)C(Cl)(Cl)Cl` (stereo unspecified), for which the Potency entry was “inactive”. With `CNC(=O)Oc1cccc(N=CN(C)C)c1`, the Potency result is “inactive”. With `ClCc1ccccc1Cl`, the Potency entry was “inactive”.

For the compound `CCOP(=S)(OCC)Oc1ccc(Cl)cc1Cl`, the Potency result is “inactive”. With `CC(C)O.CC(C)O.OCCN(CCO)CCO.OCCN(CCO)CCO.[Ti]`, the Potency entry was “inactive”. `CN(C)S(=O)(=O)N(SC(F)(Cl)Cl)c1ccccc1`: the Potency was 5.45 µM (active). On to `CNC(=O)O/N=C(/CSC)C(C)(C)C`, for which the Potency result was “inactive”.

With `C/C=C/C=O`, the Potency entry was “inactive”. For the compound `CNC(=O)Oc1ccccc1C(C)C`, the Potency result was “inactive”.

The values above are taken from PubChem BioAssay (Tox21).
